This is part of a sample that, as a whole, favours compounds with a hit. Of some 83,000 tested, about 20% had one in any assay.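 96-well plates, one dose, 48 hours. Percent growth reported; active if below 10.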 Values without a mark were called inactive. Active and inactive are the calls of the source.
Columns and labels:
Experiment in all cases: NCI-60 one-dose screen, 48 h (100 = growth as untreated, 0 = no growth, -100 = all killed)
Details in all cases: 10 µM unless noted
NCI-H23 lung = system: NCI-H23 lung
NCI-H226 lung = system: NCI-H226 lung
NCI-H322M lung = system: NCI-H322M lung
HOP-62 NSCLC = system: HOP-62 NSCLC
NCI-H460 lung = system: NCI-H460 lung
HOP-92 NSCLC = system: HOP-92 NSCLC
NCI-H522 lung = system: NCI-H522 lung
A549/ATCC NSCLC = system: A549/ATCC NSCLC
786-0 renal = system: 786-0 renal
COLO 205 colon = system: COLO 205 colon

SMILES	growth (NCI-H23 lung)	growth (NCI-H226 lung)	growth (NCI-H322M lung)	growth (HOP-62 NSCLC)	growth (NCI-H460 lung)	growth (HOP-92 NSCLC)	growth (NCI-H522 lung)	growth (A549/ATCC NSCLC)	growth (786-0 renal)	growth (COLO 205 colon)
CO[C@H]1NC(=O)N(S(=O)(=O)c2ccc(Cl)cc2)[C@@H]1OC	107%	131%	111%	93.1%	110%	114%	105%	98.2%	103%	108%
COc1ccc(/C=C2\Oc3cc(OCCCN4CCCC4)ccc3C2=O)cc1	87.2%	93%	93.1%	89.7%	68.5%	82.2%	85.7%	90.6%	93%	93.5%
O=C(Nc1ccc2c(c1)OCO2)C(=O)c1c[nH]c2cc(F)ccc12	79.6%	73%	65.3%	54.4%	41.3%	42.2%	61.2%	48.9%	57.7%	83.1%
COc1ccc(CN2CCc3c(Sc4ccccc4)nc(N)nc3C2=O)c(OC)c1	49%	67.6%	67.9%	86.2%	64.6%	-11.4% (active)	21.3%	60.5%	62.4%	80.2%
COc1ccc(OC)c(/C=C2\Oc3cc(OCCCN4CCCC4)ccc3C2=O)c1	80.6%	88.7%	88.9%	95.6%	61.3%	77.6%	89.6%	81.2%	84.2%	85.6%
C=CCSc1n[nH]c(-c2cccs2)n1	104%	99.4%	110%	94.3%	107%	94.7%	92%	98.8%	95.9%	137%
COc1ccc(C2C=C(c3ccc(N)cc3)N=C3SC=CN32)cc1OC (stereo not given)	101%	107%	102%	108%	116%	109%	101%	99.7%	104%	114%
COc1ccc(-c2c(N)n[nH]c2-c2cc(OC)c(OC)c(OC)c2)cc1	36.9%	82.7%	43.9%	41.1%	6.89% (active)	70.1%	-21.3% (active)	25.9%	33.7%	4.54% (active)
O=C(O)c1cn(C2CC2)c2cc(N3CCN(C(=O)/C=C/c4ccc(Cl)cc4)CC3)c(F)cc2c1=O	86.8%	91.5%	71.5%	80.8%	58.7%	57.4%	75.1%	77.4%	76.4%	98.9%
COc1cc(/C=C/C(=O)c2cccc(-n3cc(-c4cc(OC)c(OC)c(OC)c4)[nH]c3=O)c2)cc(OC)c1OC	6.11% (active)	58%	46%	42.9%	-1.97% (active)	-12.2% (active)	-66.8% (active)	35.1%	19%	-36.1% (active)
COc1ccc(-c2cn(-c3cccc(C(=O)/C=C/c4cc(OC)c(OC)c(OC)c4)c3)c(=O)[nH]2)cc1OC	93.9%	87.9%	95.5%	93%	91%	61.2%	74.4%	89.5%	80.2%	90.9%
Fc1ccc(CNCCNc2ncnc3c2cnn3-c2ccccc2)cc1	103%	102%	100%	90.4%	104%	61.8%	99.9%	91.7%	83.5%	89.6%
COc1cc(-c2nc(N=Nc3c(O)[nH]c4ccc(Br)cc34)[nH]c(=O)c2C#N)cc(OC)c1OC	102%	84.1%	99.4%	105%	104%	92.8%	84.9%	99.4%	99.8%	114%
COc1ccc(C(=O)NC(=O)Nc2cc3c(cc2F)/C(=C/c2[nH]c(C)c(CCC(=O)O)c2C)C(=O)N3)c(F)c1	41.3%	53.3%	63.9%	25.8%	28.6%	-0.4% (active)	48.6%	13.5%	39%	67.4%
COc1ccc(C(=O)n2nc(/C=C/c3ccc(O)c(OC)c3)cc2/C=C/c2ccc(O)c(OC)c2)cc1	7.96% (active)	13%	11.7%	5.2% (active)	4.37% (active)	-10.7% (active)	-6.8% (active)	3.98% (active)	2.92% (active)	-66.2% (active)
Nc1ncnc2c1c(-c1ccc(Oc3ccccc3)cc1)nn2C[C@@H]1SSC[C@@H]1O	28.8%	46.7%	61.8%	48.8%	-30.5% (active)	-4.45% (active)	-22.1% (active)	22.1%	57.5%	33.8%
COc1ccc(Nc2nn3c(-c4ccccc4)cc(-c4ccccc4)nc3c2C(N)=O)c(OC)c1	33.5%	46.4%	61.4%	47.3%	20.3%	70.9%	34.8%	24%	67.6%	53.2%
O=C(Nc1cccc(-n2cc(-c3ccncc3)c(-c3ccc(Cl)c(O)c3)n2)c1)c1ccccc1	90.8%	89.6%	89.2%	46.7%	48.7%	3.59% (active)	42.3%	52.6%	76.1%	100%
CCOC(=O)c1ccc(NC(=O)N2CC(C)OC(C)C2)cc1 (stereo not given)	92%	98.1%	111%	91.7%	104%	81.2%	94.6%	106%	98.6%	116%
O=C1/C(=C/c2ccccc2)CN(C(=O)CCN2CCC(=NO)CC2)C/C1=C\c1ccccc1	1.59% (active)	104%	34%	49.9%	-32.2% (active)	77.6%	-61.4% (active)	71.3%	-25.8% (active)	-46.8% (active)
O=C(CCl)N(C1CCCCC1)C1CCCCC1	87.9%	105%	98.8%	119%	107%	92.8%	-36.8% (active)	115%	99.3%	109%
C/C(=N/NC(=S)Nc1ccccc1)c1nc2ccc(Cl)cc2[nH]1	-45.3% (active)	-42.4% (active)	-40.4% (active)	-97.1% (active)	-66.6% (active)	-68.8% (active)	-93.4% (active)	-10.9% (active)	-47.6% (active)	-89.3% (active)
COc1cc(C(=O)/C=C/c2c(C)n([O-])c3ccc(C(F)(F)F)cc3[n+]2=O)cc(OC)c1OC	98.2%	81.6%	118%	118%	116%	87.3%	-82.1% (active)	94.1%	101%	46.2%
O=[N+]([O-])c1ccc(Sc2ncccn2)c([N+](=O)[O-])c1	53.5%	96.3%	97.7%	94.6%	95.4%	18%	-50.1% (active)	67.9%	61.3%	21%
Cc1nc2ncccc2nc1Nc1ccc(S(=O)(=O)Nc2cncs2)cc1	85%	92.5%	101%	94%	97.1%	65.4%	103%	103%	96.3%	98.9%

Source: PubChem BioAssay (NCI)
